Experimental data: the supplement of paper PMC6555819

What follows are sequences tested on VDR:RXRa (NR concentration 270 nM, RXRa partner concentration 90 nM) (assay: PBM binding z-score (relative to random genomic background probes); higher = stronger binding; sequences stand for … in GC…GCGATTGACAGCGTAGAATGAAGG).
Method: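 Protein-binding microarray (Agilent 4x180K custom design, double-stranded 60-nt probes: 5' GC cap, 34-nt variable region, 24-nt constant primer region; full probe sequence given). Purified or IVT nuclear receptor:RXRα heterodimers (3:1 NR:RXRα, mostly 270:90 nM) or homodimers were incubated for 1 h in PBS with 2% milk and no ligand, then detected with Alexa488 antibodies. Fluorescence from o1-orientation probes (~5 replicates averaged) was converted to z-scores against 500 random hg19 background probes. Variable regions are seed direct-repeat (DR0–DR5) sites, all their single-nucleotide variants and half-site ablations.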

Sequence	PBM binding z-score
TCTTGTAGATCCACAGGAGGTTAAGAAAGATCGA	0.74
CGTCCAAGGTCAGAGAGGCCAGTGAATGCCGAGT	5.4
GCTGCAAGGTCAGGTTGGTCAGCTAACGGGTACG	2.81
ACAATTAGTTGAGACGAGGGCAACCGATAGGTTG	0.691
ACTAGCAGGCCAAGTTTGGGACACTCAAACAAAG	-0.55
AGAATGAGGTTACCAACGATCAGGGAAACGCTTG	1.28
CGTCCAAGGTCATAGGAGGTCAGTGCAGACAGAT	6.74
GCGACTAGGGCAAAGCAGGTTACCATAAGGTTGG	-0.209
TAGCCTTGGTCATTCAGGGGCCAGTATAGAAAGC	-0.0829
CCGACTGGGGCAAGGTTACAATAACGCACAGCCA	0.055
CCTCGGAGGATAGAAGGTCAGAGCTGTCCGCTTT	0.755
CCTAGCAGGCCAATCTGGGTCTCTCAAGGCTTGA	-0.64
AGAACGAGGGCACGCTCAGTTGATAGCAGAGTAG	1.4
AGTATGAGGTTATTAAGATCAGGGAATTGCGGTC	2.58
ATATGTAGGTTATCGGGTCAGTCAGTTTGCGCAT	4.27
ATATCTAGGTAAAGATAGTTCAGTGAATGCAAAT	0.986
AATACAGGGTCACTAAGCCAGAGTAGGTACGAAT	4.02
ACTAGTTGGTCAGCTAAGGTCACACACAATTCGG	3.99
ATCTCTAGGTAACCAAGTTCAGTGATTGCCGAAC	4.17
TCTTGTAGATCACAGGTTAAGAAAGCCGAAGCCT	0.396

Sequence	PBM binding z-score
CCTGCTAGGTCAATGGTCAGCTATAGCAGCTCGC	0.921
TGCCAAAGTTCAAAGGTAACGTAAGTATCCACAC	4.97
CCTGCTGGGTCATGGTCAGCTAATCTACAGTATG	1.28
ATCTCTAGGCAACCAAGTTCAGTGAATGCCGAAC	2.1
AGAACGAGGGCAATGAGTCGATAGCACGGGTGGC	2.39
TCTTGTAGATTAATAGAGGTTAAGAAAGTGCGCT	2.11
GCTCGTAGATCAAGGTTAAGAAAGACTAAGCTAA	-0.0501
CAAACTAGGTCAAGGGCAAAGTCGGTTTGTGCCA	2.54
TTAACAAGGTGAAGGTCGTTGATCCCTCTGTAGA	1.35
ACAGACAGGTGATGAAGGTAACTTAGGCTATCAT	0.0593
TAAATGAGGTTAAAGATCAGGGAACGTGGCGTCG	2.22
CAAACTAGTTCACGAAAGGTCAAAGTCGAATGAC	6.33
CGTCAAAGTTCAAGGTAACTTAACAGAAAGCAGC	3.73
GCAGACGGGTGAAACGCAGGTAACTCAGGGTGGC	-0.555
CGAACGAGGGTATGAGTTGATAGCAAATGCCGAT	-0.175
AGTCAAAGTTCATCTAGGTTACGTAAGATATGCT	5.8
GTACCAAGGTGAATAGGTCGGTGATGAGTAGGCG	0.312
CCTACAGGGCCAAAAAGGTCATTGATGCCGATAA	5.62
AGAACGAGGGAAATGAGTTGATAGCACGGGTGGC	0.62
ACAGACAGGTGAGTGAAGGGAACTCAGCTGGACG	-0.408
